{"source": "PubChem BioAssay AID651635", "about": "(National Center for Advancing Translational Sciences (NCATS), 2013)", "note": "Out of some 400,000 compounds screened, about 1,900 (0.47%) were called active. Entries that show only a call come without a potency. Another 14% or so got no clear call; they are omitted. This is one part of a sample in which actives are shown more often than they occur. Calls come from the whole dose curve; as a rule, active = well fitted cell-killing curve with a large enough effect; inconclusive = small, poorly fitted or top-dose-only effect, or effect the other way; inactive = no such curve, though single readings can be large or run the other way. Potency is the fitted concentration of half-maximal effect.", "data": [{"assay": "Viability Counterscreen for Primary qHTS for Inhibitors of ATXN expression; note: nearly all actives have a fitted effect of over 40% in size", "settings": "S2 cells (HEK-293 line with an ATXN2-luciferase reporter) viability, CellTiter-Fluor protease fluorescence, 24 h; series mostly up to 56.7 µM", "from_the_text": "Spinocerebellar ataxia type 2 (SCA2) is a multisystem neurodegenerative disease caused by a dominantly-acting mutation leading to expansion of a polyQ domain in the ataxin-2 protein (ATXN2). SCA2 patients develop progressive ataxia and later lose function in other neuronal systems. Prominent parkinsonian signs develop in some patients. Similar to many neurodegenerative disorders, no symptomatic or disease-modifying treatments are known.\nThe primary objective of the proposed research is to identify compounds inhibiting ATXN2 expression and to test them for efficacy in SCA2 mouse models. To this end, we have developed a cell-based assay paired with an in vivo mouse model using identical luciferase expression constructs. This approach takes advantage of an ATXN2-luciferase transgene, with the luciferase gene flanked by the upstream and downstream portions of the ATXN2 gene. This primary assay was tested against the NIH Molecular Libraries Small Molecule Repository (MLSMR).\nNIH Chemical Genomics Center [NCGC]\nNIH Molecular Libraries Probe Centers Network [MLPCN]\nAssay Submitter (PI): Daniel Scoles, University of Utah\nPROTOCOL TABLE (as described by Inglese J, Shamu CE and Guy RK. 2007)\nSEQUENCE No. (e.g., 1, 2, 3, etc.); […] (e.g., Cells, Incubation, Reagent, etc.); VALUE; DESCRIPTION.\n1; Cells; 4 uL; white, solid bottom, 1536-well Greiner assay plate.\n2; Incubation; 2 hr; 37 degree C in 5% humidified CO2.\n3; Compounds; 23 nL; Kalypsis pintool (Wako USA) equipped with a 1536-well pin head.\n4; Incubation; 24 hr; 37 degree C in 5% humidified CO2.\n5; Reagent; 1 uL; Gly-Phe-7-Amino-4-trifluoromethylcoumarin.\n6; Incubation; 30 min; 37 degree C in 5% humidified CO2.\n7; Detection; Fluorescence; ViewLux plate reader (PerkinElmer).\n8; Reagent; 3 uL; SteadyGlo luciferase solution (Promega).\n9; Incubation; 5 min; room temperature.\n10; Detection; Luminescence; ViewLux plate reader (PerkinElmer).\nNOTES (numbers refer to Sequence numbers above)\n1. S2 cells expressing ATXN2-luciferase reporter were suspended in phenol-red free DMEM and dispensed in assay plates using a Multidrop Combi dispenser (Thermo Fisher Scientific).\n2. Assay plates were incubated. Evaporation was prevented by covering assay plates with metal lids containing holes to allow gas diffusion.\n3. […] Vehicle-only plates, with DMSO being pin-transferred to columns 5-48, were inserted uniformly at the beginning and the end of each library to monitor and record any shifts in assay performance.\n5. 125 uM Gly-Phe-7-Amino-4-trifluoromethylcoumarin (MP Biomedicals) working concentration was used at a final concentration of 25 uM.\n7. To assess cell viability; the assay plates were read using the ViewLux high-throughput CCD imager (PerkinElmer), wherein single end-point fluorescence measurement was acquired (excitation 405/10; emission 540/25 nm).\n8. Detection reagent SteadyGlo Luciferase (Promega) was added to the assay plate.\n10. Luminescence is then measured on the ViewLux imager equipped with a clear emission filter using a 2 sec exposure. All screening operations were performed on a fully integrated robotic system (Kalypsys) containing one RX-130 and two RX-90 anthropomorphic robotic arms (Staubli).\nInglese J, Shamu CE and Guy RK, Reporting data from high throughput screening of small molecule libraries, Nature Chemical Biology, 2007, 3(8): 438-441. doi.org/10.1038/nchembio0807-438.", "values": [{"compound": "CCOC(=O)[C@]12Cc3ccccc3[C@H]1N(C1CCCCC1)C(=O)c1cc(OC)ccc12", "Potency": "10 µM (active)"}, {"compound": "CO[C@]12CC[C@@]3(C[C@@H]1[C@](C)(O)C(C)(C)C)[C@@H]1Cc4ccc(O)c5c4[C@@]3(CCN1CC1CC1)[C@H]2O5", "Potency": "35.5 µM (active)"}, {"compound": "COc1ccccc1C(=O)N[C@@H]1c2ccccc2C2(CCN(Cc3nc(C(C)C)cs3)CC2)[C@H]1O", "Potency": "35.5 µM (active)"}, {"compound": "CCCOC(=O)c1cncn1C(C)c1ccccc1", "note": "(stereo not given)", "Potency": "inactive"}, {"compound": "NCC(O)c1ccc(O)cc1", "note": "(stereo not given)", "Potency": "inactive"}, {"compound": "Cc1cc(-c2ccc(N)c(C)c2)ccc1N", "Potency": "inactive"}, {"compound": "CC(=O)NC(=O)NC(C)Cc1ccccc1", "note": "(stereo not given)", "Potency": "inactive"}, {"compound": "C[C@H]1CC[C@@]2(NC1)O[C@@H]1C[C@H]3[C@@H]4CC=C5C[C@@H](O)CC[C@]5(C)[C@@H]4CC[C@]3(C)[C@@H]1[C@@H]2C", "Potency": "inactive"}, {"compound": "CCN1C[C@@]2(COC)CC[C@H](OC)[C@]34[C@@H]1[C@]1(OCO[C@@]15C[C@@H](OC)C1C[C@H]3[C@H]5[C@@H]1OC)[C@H](O)[C@@H]24", "Potency": "inactive"}, {"compound": "CCOP(=O)(OCC)C(O)c1ccc(OC)cc1OC", "note": "(stereo not given)", "Potency": "inactive"}, {"compound": "CN(C)c1ccc(/C=C2\\CC3C4CC=C5CC(O)CCC5(C)C4CCC3(C)C2=O)cc1", "note": "(stereo not given)", "Potency": "inactive"}, {"compound": "O=C(CSc1ccccc1)Nc1ccc(C(=O)Nc2cccc(O)c2)cc1", "Potency": "inactive"}, {"compound": "CC[N+]1(CCOC(=O)C(O)(c2ccccc2)c2ccccc2)CCCCC1", "Potency": "inactive"}, {"compound": "COC(=O)C1=C(c2ccc(Cl)c(C(F)(F)F)c2)C[C@@H]2CC[C@H]1N2C(=O)NC1CC1", "Potency": "inactive"}, {"compound": "CCC(=NCCc1ccccc1)c1c(O)n(C2CCCCC2)c(=O)[nH]c1=O", "Potency": "inactive"}, {"compound": "O=P1(N(CCCl)CCCl)NC(OO)CCO1", "note": "(stereo not given)", "Potency": "inactive"}, {"compound": "C[C@]12CC[C@@H]3C(=CCc4cc(O)ccc43)[C@@H]1CCC2=O", "Potency": "inactive"}, {"compound": "CC(Cc1ccccc1)NCCC(c1ccccc1)c1ccccc1", "note": "(stereo not given)", "Potency": "20 µM (active)"}, {"compound": "CC(C)=C[C@@H]1[C@@H](C(=O)OCc2coc(Cc3ccccc3)c2)C1(C)C", "Potency": "inactive"}, {"compound": "O=c1[nH]c2ccccc2n1C1CCN(C(c2ccnc3ccccc23)c2nnnn2Cc2ccccc2)CC1", "note": "(stereo not given)", "Potency": "12.6 µM (active)"}, {"compound": "Cc1nnc(NC(=O)c2cccn(Cc3cccc(F)c3)c2=O)s1", "Potency": "inactive"}, {"compound": "Cc1ccc(N2C(=O)NC(=O)C(CCc3ccncc3)(Cc3cccc(Cl)c3Cl)C2=O)cc1", "note": "(stereo not given)", "Potency": "inactive"}, {"compound": "CC(=CCOc1ccc2ccc(=O)oc2c1)C1=CC(=O)C(C)(C)O1", "Potency": "inactive"}, {"compound": "CC[C@H]1CN2CCc3cc(OC)c(OC)cc3[C@@H]2C[C@@H]1C[C@H]1NCCc2cc(OC)c(OC)cc21", "Potency": "39.8 µM (active)"}, {"compound": "CCOC(=O)c1c(C)c(C(=O)N2CCC3(CC2)OCCO3)c(C)n1CC", "Potency": "inactive"}, {"compound": "CCN1C[C@]2(C)CC[C@H](O)[C@@]34[C@@H]5CC6[C@@H](OC)C[C@@](O)([C@@H]5[C@@H]6O)[C@H](C[C@@H]23)[C@H]14", "Potency": "inactive"}, {"compound": "CCOC(=O)[C@]12Cc3cc(OC)ccc3[C@H]1N(C(C)C)C(=O)c1ccccc12", "Potency": "11.2 µM (active)"}, {"compound": "COc1cccc(-c2ccc(O)c(CNC3CN4CCC3CC4)c2)n1", "note": "(stereo not given)", "Potency": "inactive"}, {"compound": "Oc1ccc2c3c1OC1[C@H](O)CC[C@@]4(O)[C@@H](C2)N(CC2CC2)CC[C@]314", "note": "(stereo not given in full)", "Potency": "inactive"}, {"compound": "O=c1[nH]c2ccccc2n1C1CCN(C(c2ccccc2)c2nnnn2Cc2ccccc2)CC1", "note": "(stereo not given)", "Potency": "7.08 µM (active)"}, {"compound": "Cc1cc(OCc2cc(C(=O)O)oc2C)c2c3c(c(=O)oc2c1)CCCC3", "Potency": "inactive"}, {"compound": "CC1=C(C(=O)O)N2C(=O)[C@@H](N)[C@H]2SC1", "Potency": "inactive"}, {"compound": "Clc1ccc([C@@H]2C[C@H]3CC[C@@H]2N3)cn1", "Potency": "inactive"}, {"compound": "CCOC(=O)c1c(-c2ccccc2)oc2ccc(OC(=O)N(C)C)cc12", "Potency": "inactive"}, {"compound": "CC1N=C(N)OC1c1ccccc1", "note": "(stereo not given)", "Potency": "inactive"}, {"compound": "C[C@]12CC[C@H](O)C[C@@H]1CC[C@H]1[C@H]2CC[C@]2(C)C(=O)CC[C@@H]12", "Potency": "inactive"}, {"compound": "CC(Cc1ccccc1)NC=O", "note": "(stereo not given)", "Potency": "inactive"}, {"compound": "CN(Cc1cccc2ncccc12)C(=O)c1cnn(-c2nccc(-c3ccccc3F)n2)c1C1CC1", "Potency": "22.4 µM (active)"}, {"compound": "CCCCC1C(=O)NC(=O)N(C2CCCCC2)C1=O", "note": "(stereo not given)", "Potency": "inactive"}, {"compound": "COC(=O)C1=C(c2ccc(F)cc2OCc2ccccc2)C[C@@H]2CC[C@H]1N2C(=O)NCc1ccc2[nH]ccc2c1", "Potency": "inactive"}, {"compound": "Cc1ccsc1C(=O)C1CCCN(Cc2ccc(O)cc2)C1", "note": "(stereo not given)", "Potency": "inactive"}, {"compound": "Cc1ccc(Cn2nnnc2CN2CCC(n3nnc4ccccc43)CC2)cc1", "Potency": "inactive"}, {"compound": "O=C(Cn1c(=O)n(CC2CS2)c2ccccc21)N1CCCCC1", "note": "(stereo not given)", "Potency": "inactive"}, {"compound": "CN1[C@@H]2CC[C@H]1CC(OC(=O)c1cc(Cl)cc(Cl)c1)C2", "note": "(stereo not given in full)", "Potency": "inactive"}, {"compound": "Cc1ccc(Cl)cc1N1CCN(C(=O)C2CCC(CNS(=O)(=O)c3cccs3)CC2)CC1", "note": "(stereo not given)", "Potency": "inactive"}]}]}
